From PubChem BioAssay (EPA / NIEHS) come the findings set out here.

The AC50 is the concentration at which the activity in the assay is half-maximal.

Experiment [1] is described as follows: CCTE_Padilla_ZF_144hpf_TERATOSCORE: (Legacy) CCTE's 144 Hour Post-fertilization zebrafish Assay Teratoscore, Padilla Lab (AID 2283679; active means hit-call score of the fitted dose curve at least 0.9, where 1 is the maximum; inactive means score below 0.9;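 on AC50: zebrafish embryos with chorions exposed by immersion from 6-8 hpf to 5 dpf with daily renewal; teratogenicity score from eye scoring of death hatching and malformations at 144 hpf; higher score means more developmental defects relative to DMSO baseline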). In outline: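 Larvae scored by eye at 144 hpf for death, hatching and malformations after a day in clean Hanks'. Before that, daily-renewed exposure at 80 uM (0.4% DMSO, 26C) from roughly 6-8 hpf through 5 dpf, 4 embryos per chemical.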

Read-out in experiment [2]: ABC Transporter (ABCB11), ABCB11 (gene 8647)
Description: CLD_ABCB11_6hr: CellzDirect (CLD) Gene Expression Assay for ABC Transporter (ABCB11) at 6 hours (AID 2283675).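 Further: hits raise ABCB11 mRNA level so AC50 marks induction.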 On the procedure: (§1) CLD_6hr is a cell-based, multiplexed-readout assay that uses hepatocyte, a human liver primary cell, with measurements taken at 6 hours after chemical dosing in a 96-well plate.CLD_ABCB11_6hr is one of 16 assay component(s) measured or calculated from the CLD_6hr assay. It is designed to make measurements of mRNA induction, a form of inducible reporter, as detected with chemiluminescence signals by Quantitative Nuclease Protection Assay (qNPA) technology.Data from the assay component CLD_ABCB11_6hr was analyzed at the endpoint, CLD_ABCB11_6hr, in the positive analysis fitting direction relative to DMSO as the negative control and baseline of activity. […] Furthermore, this assay endpoint can be referred to as a primary readout. […]
(§2) Human hepatocyte cultures were treated daily for two consecutive days with fresh dosing solutions containing appropriate concentrations of the 320 ToxCast chemicals (chemical identities were blinded to CellzDirect and other ToxCast collaborators), vehicle control (0.2% DMSO), and positive control inducers as summarized in Table 1. […] Cultures for each treatment group (i.e., media, vehicle [0.2% DMSO], positive control inducers [multiple concentrations], and the ToxCast chemicals [multiple concentrations]) were observed and cell morphology was assessed relative to vehicle control cultures at each harvest time point (0, 6, 24, or 48 h). […]

The nature of experiment [3]: CLD_ACTIN_6hr: CellzDirect (CLD) Gene Expression Assay for Baseline Control (Actin) at 6 hours (AID 2283676).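 Further: active means increased actin mRNA relative to DMSO vehicle.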 Here is the method: CLD_6hr is a cell-based, multiplexed-readout assay that uses hepatocyte, a human liver primary cell, with measurements taken at 6 hours after chemical dosing in a 96-well plate.CLD_ACTIN_6hr is one of 16 assay component(s) measured or calculated from the CLD_6hr assay. It is designed to make measurements of mRNA induction, a form of inducible reporter, as detected with chemiluminescence signals by Quantitative Nuclease Protection Assay (qNPA) technology.Data from the assay component CLD_ACTIN_6hr was analyzed at the endpoint, CLD_ACTIN_6hr, in the positive analysis fitting direction relative to DMSO as the negative control and baseline of activity. Using a type of inducible reporter, gain-of-signal activity can be used to understand changes in the reporter gene as they relate to the gene ACTA1. Furthermore, this assay endpoint can be referred to as a secondary readout, because this assay has produced multiple assay endpoints where this one serves a background control function. To generalize the intended target to other relatable targets, this assay endpoint is annotated to the background measurement intended target family, where subfamily is baseline control.
(§3) Human hepatocyte cultures were treated daily for two consecutive days with fresh dosing solutions containing appropriate concentrations of the 320 ToxCast chemicals (chemical identities were blinded to CellzDirect and other ToxCast collaborators), vehicle control (0.2% DMSO), and positive control inducers as summarized in Table 1. Due to the large number of treatment groups and chemicals examined, the ToxCast chemicals were divided into two groups (spanning two independent cultures of hepatocytes from separate donor preparations (Hu778: ToxCast plates 1 and 2; Hu776: ToxCast plates 3 and 4). Each preparation of human hepatocyte cultures was treated with respective vehicle control, medium only control, set of six positive controls/reference chemicals for the five hepatic receptor pathways, and a subset of eight of the ToxCast chemicals (indoxacarb, pyrithiobac-sodium, norflurazon, cyhalofop-butyl, methomyl, thiram, acetochlor, and propiconazole). These replicate data, coupled with internal replicates designed within the blinded ToxCast chemical library, provided additional data to evaluate interindividual differences between hepatocyte preparations and their potential impact on chemical profiles.Cell morphology and integrity were evaluated using phase-contrast microscopy as an indicator of hepatocyte cell health (Tyson & Green, 1987). Cultures for each treatment group (i.e., media, vehicle [0.2% DMSO], positive control inducers [multiple concentrations], and the ToxCast chemicals [multiple concentrations]) were observed and cell morphology was assessed relative to vehicle control cultures at each harvest time point (0, 6, 24, or 48 h). […] Images were evaluated at the conclusion of the study to assess changes in cell integrity and account for the effects of chemical exposure on uncharacteristic changes in concentration-dependent gene expression profiles. […]

Read-out in experiment [4]: Cytochrome P450 2B6 (Homo sapiens) (UniProt P20813)
Description: CLD_CYP2B6_6hr: CellzDirect (CLD) Gene Expression Assay for xenobiotic metabolism (CYP2B6) at 6 hours (AID 2283677).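 Further: actives raise CYP2B6 transcript above DMSO baseline so AC50 marks an inducer.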 On the procedure: (§4) CLD_6hr is a cell-based, multiplexed-readout assay that uses hepatocyte, a human liver primary cell, with measurements taken at 6 hours after chemical dosing in a 96-well plate.CLD_CYP2B6_6hr is one of 16 assay component(s) measured or calculated from the CLD_6hr assay. It is designed to make measurements of mRNA induction, a form of inducible reporter, as detected with chemiluminescence signals by Quantitative Nuclease Protection Assay (qNPA) technology.Data from the assay component CLD_CYP2B6_6hr was analyzed at the endpoint, CLD_CYP2B6_6hr, in the positive analysis fitting direction relative to DMSO as the negative control and baseline of activity. Using a type of inducible reporter, gain-of-signal activity can be used to understand changes in the reporter gene as they relate to the gene CYP2B6. Furthermore, this assay endpoint can be referred to as a primary readout. To generalize the intended target to other relatable targets, this assay endpoint is annotated to the cyp intended target family, where subfamily is xenobiotic metabolism.
as §3, with “Due to the large number of treatment groups and chemicals examined, the ToxCast chemicals were divided into two groups (spanning two independent cultures of hepatocytes from separate donor preparations (Hu778: ToxCast plates 1 and 2; Hu776: ToxCast plates 3 and 4). Each preparation of human hepatocyte cultures was treated with respective vehicle control, medium only control, set of six positive controls/reference chemicals for the five hepatic receptor pathways, and a subset of eight of the ToxCast chemicals (indoxacarb, pyrithiobac-sodium, norflurazon, cyhalofop-butyl, methomyl, thiram, acetochlor, and propiconazole).” left out

Read-out in experiment [5]: Cytochrome P450 3A4 (Homo sapiens) (UniProt P08684)
Description: CLD_CYP3A4_6hr: CellzDirect (CLD) Gene Expression Assay for xenobiotic metabolism (CYP3A4) at 6 hours (AID 2283680). On the procedure:
as §4, with “plate.CLD_CYP3A4_6hr” for “plate.CLD_CYP2B6_6hr”, “CLD_CYP3A4_6hr” for “CLD_CYP2B6_6hr”, “CLD_CYP3A4_6hr,” for “CLD_CYP2B6_6hr,”, “CYP3A4.” for “CYP2B6.”
as §3, with “Due to the large number of treatment groups and chemicals examined, the ToxCast chemicals were divided into two groups (spanning two independent cultures of hepatocytes from separate donor preparations (Hu778: ToxCast plates 1 and 2; Hu776: ToxCast plates 3 and 4). Each preparation of human hepatocyte cultures was treated with respective vehicle control, medium only control, set of six positive controls/reference chemicals for the five hepatic receptor pathways, and a subset of eight of the ToxCast chemicals (indoxacarb, pyrithiobac-sodium, norflurazon, cyhalofop-butyl, methomyl, thiram, acetochlor, and propiconazole).” left out

Read-out in experiment [6]: Glyceraldehyde-3-phosphate dehydrogenase (Homo sapiens) (UniProt P04406)
The experiment is described as follows: CLD_GAPDH_6hr: CellzDirect (CLD) Gene Expression Assay for Baseline Control (Glyceraldehyde 3-phosphate dehydrogenase) at 6 hours (AID 2283681).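 Further: active means increased signal relative to DMSO vehicle.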 In outline: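 GAPDH baseline-control readout from qNPA (S1 nuclease digestion, probe hybridization, chemiluminescence) in lysates of cultured human hepatocytes harvested 6 h post-dosing. Chemicals tested at multiple concentrations versus 0.2% DMSO vehicle; microscopy-based cytotoxicity flagged yes/no.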

Read-out in experiment [7]: xenobiotic metabolism (CYP1A2), CYP1A2 (gene 1544)
The experiment is described as follows: CLD_CYP1A2_24hr: CellzDirect (CLD) Gene Expression Assay for xenobiotic metabolism (CYP1A2) at 24 hours (AID 2283683). Here is the method: CLD_24hr is a cell-based, multiplexed-readout assay that uses hepatocyte, a human liver primary cell, with measurements taken at 24 hours after chemical dosing in a 96-well plate.CLD_CYP1A2_24hr is one of 16 assay component(s) measured or calculated from the CLD_24hr assay. It is designed to make measurements of mRNA induction, a form of inducible reporter, as detected with chemiluminescence signals by Quantitative Nuclease Protection Assay (qNPA) technology.Data from the assay component CLD_CYP1A2_24hr was analyzed at the endpoint, CLD_CYP1A2_24hr, in the positive analysis fitting direction relative to DMSO as the negative control and baseline of activity. Using a type of inducible reporter, gain-of-signal activity can be used to understand changes in the reporter gene as they relate to the gene CYP1A2. Furthermore, this assay endpoint can be referred to as a primary readout. To generalize the intended target to other relatable targets, this assay endpoint is annotated to the cyp intended target family, where subfamily is xenobiotic metabolism.
Human hepatocyte cultures were treated daily for two consecutive days with fresh dosing solutions containing appropriate concentrations of the 320 ToxCast chemicals (chemical identities were blinded to CellzDirect and other ToxCast collaborators), vehicle control (0.2% DMSO), and positive control inducers as summarized in Table 1. Due to the large number of treatment groups and chemicals examined, the ToxCast chemicals were divided into two groups (spanning two independent cultures of hepatocytes from separate donor preparations (Hu778: ToxCast plates 1 and 2; Hu776: ToxCast plates 3 and 4). Each preparation of human hepatocyte cultures was treated with respective vehicle control, medium only control, set of six positive controls/reference chemicals for the five hepatic receptor pathways, and a subset of eight of the ToxCast chemicals (indoxacarb, pyrithiobac-sodium, norflurazon, cyhalofop-butyl, methomyl, thiram, acetochlor, and propiconazole). These replicate data, coupled with internal replicates designed within the blinded ToxCast chemical library, provided additional data to evaluate interindividual differences between hepatocyte preparations and their potential impact on chemical profiles.Cell morphology and integrity were evaluated using phase-contrast microscopy as an indicator of hepatocyte cell health (Tyson & Green, 1987). Cultures for each treatment group (i.e., media, vehicle [0.2% DMSO], positive control inducers [multiple concentrations], and the ToxCast chemicals [multiple concentrations]) were observed and cell morphology was assessed relative to vehicle control cultures at each harvest time point (0, 6, 24, or 48 h). […] Images were evaluated at the conclusion of the study to assess changes in cell integrity and account for the effects of chemical exposure on uncharacteristic changes in concentration-dependent gene expression profiles. The results from these determinations of apparent cytotoxicity were annotated (yes/no) alongside the corresponding qNPA data for reference.At the conclusion of each treatment period, hepatocyte cultures (96-well) were washed with 1 volume of HBSS, lysed by addition of 25 ul ArrayPlate lysis buffer (HTG, Tucson, AZ), and 70 ul/well of Denaturation Oil, denatured by incubation at 95C for 10 min, and frozen at approximately -70C until analysis by nuclease protection assay (qNPA) (Roberts et al., 2007). […]

Read-out in experiment [8]: ABC Transporter (ABCB1), ABCB1 (gene 5243)
The experiment is described as follows: CLD_ABCB1_24hr: CellzDirect (CLD) Gene Expression Assay for ABC Transporter (ABCB1) at 24 hours (AID 2283684). In outline: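 ABCB1 mRNA induction versus 0.2% DMSO vehicle was read by qNPA chemiluminescence at 24 h. Cultured human hepatocytes from two donor preparations received daily fresh dosing, and phase-contrast cytotoxicity calls were annotated alongside the data.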

Read-out in experiment [9]: HMG-CoA synthase (HMGCS2), HMGCS2 (gene 3158)
The experiment is described as follows: CLD_HMGCS2_6hr: CellzDirect (CLD) Gene Expression Assay for HMG-CoA synthase (HMGCS2) at 6 hours (AID 2283682).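 Further: actives raise HMGCS2 transcript above the 0.2% DMSO vehicle baseline.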 Here is the method:
as §1, with “plate.CLD_HMGCS2_6hr” for “plate.CLD_ABCB11_6hr”, “CLD_HMGCS2_6hr” for “CLD_ABCB11_6hr”, “CLD_HMGCS2_6hr,” for “CLD_ABCB11_6hr,”
as §2

Each structure is given as a SMILES string. Inconclusive results are not listed. The source made the active and inactive calls. How the source made its calls, unless noted: active means hit-call score of the fitted dose curve at least 0.9, where 1 is the maximum; inconclusive means response in the unintended direction; inactive means score below 0.9.

Glyceraldehyde-3-phosphate dehydrogenase (Homo sapiens), sequence (P04406 whole entry, looked up): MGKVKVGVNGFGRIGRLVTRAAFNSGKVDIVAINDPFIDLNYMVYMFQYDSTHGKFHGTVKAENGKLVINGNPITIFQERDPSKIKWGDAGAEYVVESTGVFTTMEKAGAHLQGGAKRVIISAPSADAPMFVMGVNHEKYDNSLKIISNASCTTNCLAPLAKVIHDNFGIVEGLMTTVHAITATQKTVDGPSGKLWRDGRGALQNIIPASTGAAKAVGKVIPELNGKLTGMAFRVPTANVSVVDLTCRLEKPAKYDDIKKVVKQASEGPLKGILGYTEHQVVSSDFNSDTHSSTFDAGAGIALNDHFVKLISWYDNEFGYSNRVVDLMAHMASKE
Cytochrome P450 3A4 (Homo sapiens), sequence (P08684 whole entry, looked up): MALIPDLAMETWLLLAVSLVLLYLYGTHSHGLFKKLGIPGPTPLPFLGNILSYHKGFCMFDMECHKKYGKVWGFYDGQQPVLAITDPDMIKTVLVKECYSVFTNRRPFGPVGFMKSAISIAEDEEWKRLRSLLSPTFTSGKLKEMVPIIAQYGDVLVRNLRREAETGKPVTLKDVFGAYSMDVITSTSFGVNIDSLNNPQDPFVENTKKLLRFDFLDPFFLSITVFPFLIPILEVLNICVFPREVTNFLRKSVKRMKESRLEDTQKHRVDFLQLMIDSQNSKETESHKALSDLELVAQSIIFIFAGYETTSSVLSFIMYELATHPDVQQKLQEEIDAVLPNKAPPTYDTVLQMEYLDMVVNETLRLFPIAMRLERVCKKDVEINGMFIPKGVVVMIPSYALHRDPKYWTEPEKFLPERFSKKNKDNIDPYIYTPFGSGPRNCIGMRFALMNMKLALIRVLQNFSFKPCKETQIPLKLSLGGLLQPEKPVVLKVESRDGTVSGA

Turning to `CCOC(=O)C(O)(c1ccc(Cl)cc1)c1ccc(Cl)cc1`, the concentration at half-maximal activity (AC50) in experiment [1] was 1.71 µM (active).
Still for that read-out and setting: the figure for `O=S(=O)(O)C(F)(F)C(F)(F)C(F)(F)C(F)(F)C(F)(F)C(F)(F)F` is 123 µM (active); for `Clc1ccc(C(c2ccccc2Cl)C(Cl)(Cl)Cl)cc1` (configuration not stated) it is 16.1 µM (active).
Take `CCC(C)(CC)c1cc(NC(=O)c2c(OC)cccc2OC)on1`: the call in experiment [2], in experiment [3], in [6] and in [8] was inactive. Moreover, the AC50 in experiment [4] was 0.116 µM (active); in [1], 58.2 µM (active); in experiment [5], 0.0356 µM (active); in experiment [7], 8.57 µM (active).
With `O=C(O)C(F)(F)C(F)(F)C(F)(F)C(F)(F)C(F)(F)C(F)(F)C(F)(F)C(F)(F)C(F)(F)F`, in experiment [1], the AC50 is 60.2 µM (active).
As to `CN(C)c1nc(=O)n(C2CCCCC2)c(=O)n1C`, the molecule was called inactive in experiment [3], in experiment [4], in experiment [1], in experiment [5], in experiment [6] and in experiment [9]. In addition, the molecule was called inactive in experiment [7] and in [8].
On to `Oc1ccc(C(c2ccc(O)cc2)(C(F)(F)F)C(F)(F)F)cc1`, for which, in experiment [1], the AC50 is 18.1 µM (active).
Take `CC(c1ccc(O)cc1)(c1ccc(O)cc1)c1ccc(O)cc1`: in experiment [1], the molecule was classed as inactive.
Consider `CC(C)(c1ccccc1)c1ccc(O)cc1`, for which, in experiment [1], the AC50 is 4.83 µM (active).
As to `O=C(NC(=O)c1cc(F)c(F)cc1Cl)Nc1cc(F)ccc1N1CCC(C(=O)O)CC1`, the AC50 in experiment [1] was 31 µM (active).
On the same count and under the same terms, the same measure for `ClC(Cl)=C(c1ccc(Cl)cc1)c1ccc(Cl)cc1`: 8.32 µM (active); for `Oc1ccc(Cl)cc1Cl`: 56.6 µM (active); for `CC(C)(O)C(=O)Nc1ccc([N+](=O)[O-])c(C(F)(F)F)c1`: 31.4 µM (active).
